Reference: the supplement of paper PMC12669032
Where “and” joins values, the source holds several entries; their conditions need not be identical. Equal entries are not always repeated. Unmarked numbers belong to inactive results.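 Rule for the calls: active = AUC reduced over 20% with Padj below 0.05 in at least 2 of 3 replicates; inactive = otherwise.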

Columns and labels:
Assay in all cases: growth AUC relative to DMSO control (median of replicates) (fraction); higher = more growth (less inhibition), active = hit call of the paper
Conditions in all cases: 20 µM; 24 h
Akkermansia muciniphila = tested on: Akkermansia muciniphila
Method in brief: (§1)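 Area under the growth curve was normalised to the plate median of solvent-only wells, or to row and column medians on the industrial chemical plate. Growth curves came from anaerobic gut bacterial monocultures in mGAM at 37 °C, seeded at OD600 0.05 with 20 µM compound (1% DMSO), and read at OD600 hourly for 24 h with the minimum OD set to 0. The value is the median of three biological replicates grown on separate days.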

Bacteroides caccae = tested on: Bacteroides caccae
Method in brief: as §1

Bacteroides clarus = tested on: Bacteroides clarus
Method in brief: as §1

Bacteroides dorei = tested on: Bacteroides dorei
Method in brief: as §1

Bacteroides stercoris = tested on: Bacteroides stercoris
Method in brief: as §1

[1] = tested on: Bacteroides thetaiotaomicron
Method in brief: as §1

Bacteroides uniformis = tested on: Bacteroides uniformis
Method in brief: as §1

[2] = tested on: Bifidobacterium longum subsp. longum
Method in brief: as §1

Clostridium difficile = tested on: Clostridium difficile
Method in brief: as §1

Collinsella aerofaciens = tested on: Collinsella aerofaciens
Method in brief: as §1

Coprococcus comes = tested on: Coprococcus comes
Method in brief: as §1

Escherichia coli ED1a = tested on: Escherichia coli ED1a
Method in brief: as §1

Escherichia coli IAI1 = tested on: Escherichia coli IAI1
Method in brief: as §1

Eubacterium rectale = tested on: Eubacterium rectale
Method in brief: as §1

[3] = tested on: Fusobacterium nucleatum subsp. animalis
Method in brief: as §1

Lactobacillus gasseri = tested on: Lactobacillus gasseri
Method in brief: as §1

Lactobacillus paracasei = tested on: Lactobacillus paracasei
Method in brief: as §1

Odoribacter splanchnicus = tested on: Odoribacter splanchnicus
Method in brief: as §1

[4] = tested on: Parabacteroides distasonis
Method in brief: as §1

Parabacteroides merdae = tested on: Parabacteroides merdae
Method in brief: as §1

SMILES	growth AUC (Akkermansia muciniphila)	growth AUC (Bacteroides caccae)	growth AUC (Bacteroides clarus)	growth AUC (Bacteroides dorei)	growth AUC (Bacteroides stercoris)	growth AUC [1]	growth AUC (Bacteroides uniformis)	growth AUC [2]	growth AUC (Clostridium difficile)	growth AUC (Collinsella aerofaciens)	growth AUC (Coprococcus comes)	growth AUC (Escherichia coli ED1a)	growth AUC (Escherichia coli IAI1)	growth AUC (Eubacterium rectale)	growth AUC [3]	growth AUC (Lactobacillus gasseri)	growth AUC (Lactobacillus paracasei)	growth AUC (Odoribacter splanchnicus)	growth AUC [4]	growth AUC (Parabacteroides merdae)
CS(=O)(=O)c1ccc(C(=O)C2C(=O)CCCC2=O)c(Cl)c1COCC(F)(F)F	1.07	1.02	0.988	0.999	1.02	0.989	0.989	1.01	0.979	1.03	1.01	1.01	0.994	1.04	1.05	0.917	0.989	1.14	0.944	1.01
Clc1c(Cl)c(Cl)c(Cl)c(Cl)c1Cl	0.994	1.01	1	1.04	1.08	1	0.992	0.981	1	1.06	1	1.01	1.01	1.02	0.98	1.07	0.936	1.03	1.03	1.03
Cc1ccn2nc(S(=O)(=O)Nc3c(F)cccc3F)nc2n1	1.04	0.968	0.986	0.957	0.955	0.985	1.06	1.03	1.03	0.945	0.981	0.969	0.965	1.1	1.1	0.999	1.02	1.09	1.02	1
COc1nc(C)nc(NC(=O)NS(=O)(=O)c2ccccc2Cl)n1	0.942	1	0.959	0.99	0.929	0.958	1	0.938	1.02	1.04	0.971	0.982	0.988	0.986	1.02	1.07	1.01	0.952	1.01	0.979
C=CC1(C)OC(=O)N(c2cc(Cl)cc(Cl)c2)C1=O (stereo not given)	1.02	0.985	0.958	1	0.994	0.989	0.99	0.917	1.02	0.999	0.982	0.979	0.967	0.956	0.991	1.1	0.878	0.982	0.98	0.982
Cc1ccc(NC(=O)c2snnc2C)cc1Cl	0.741	0.968	0.914	1.03	0.879	0.905	1.02	0.898	1	1.05	0.965	0.968	0.937	1	0.938	1.08	0.866	0.975	0.986	0.973
CC(C)OC(=O)C(C(=O)OC(C)C)=C1SCCS1	1.07	0.993	1.01	0.995	0.955	0.974	1.01	1.04	1.02	0.984	1.06	1.01	0.988	1.02	1.02	0.977	0.98	0.995	0.782 (active)	1.01
ClCC(Br)CBr (stereo not given)	0.997	1.04	0.981	0.974	0.996	1	0.957	1	1	0.992	1	0.985	0.996	0.994	0.995	0.916	0.995	1.02	1	0.996
O=S1OC[C@@H]2[C@H](CO1)[C@]1(Cl)C(Cl)=C(Cl)[C@@]2(Cl)C1(Cl)Cl (stereo not given in full)	0.871 and 0.977	0.96 and 1.01	0.957 and 0.941	0.965 and 0.954	0.913 and 0.734	0.959 and 0.894	0.903 and 0.899	0.963 and 0.916	0.98 and 0.994	0.99 and 0.941	0.959 and 0.955	0.995 and 0.982	0.985 and 1.03	1.07 and 0.951	0.927 and 0.887	0.974 and 0.906	1.05 and 1.01	0.949 and 0.879	0.98 and 0.937	0.977 and 0.917
Cc1ccc2nc3sc(=O)sc3nc2c1	1.04	0.982	1.01	0.985	0.879	1	1.04	1.07	1.02	0.982	0.964	0.969	0.948	1.02	1.04	0.915	0.954	1.14	0.924	0.954
O=[N+]([O-])c1c(Cl)c(Cl)cc(Cl)c1Cl	1.02	0.973	1.01	1.01	1.19	1.04	0.992	0.98	1.02	1.05	1.01	0.99	1.02	0.954	0.983	1.14	0.927	1.02	0.986	1.01
C[n+]1ccc(-c2cc[n+](C)cc2)cc1.O.[Cl-].[Cl-]	0.705	0.846	1	0.996	0.996	0.996	1.03	1.02	0.947	0.947	0.98	1.03	0.991	0.963	0.937	1.05	1.01	0.873	0.997	0.954
CCOP(=S)(OCC)SCn1nnc2ccccc2c1=O	0.989	0.969	0.993	1.01	1.1	0.908	0.913	1.04	1.02	1.03	1.01	1.01	1.03	1.02	1.09	1.01	1.05	0.926	0.707 (active)	0.946
CNC(=O)O/N=C(\SC)C(=O)N(C)C	1.01	0.999	0.967	1.05	1.05	0.993	1.01	0.957	0.965	0.999	0.971	0.985	0.987	1	0.979	1.09	0.883	0.975	0.99	0.973
ClC(Cl)=C(c1ccc(Cl)cc1)c1ccc(Cl)cc1	1.1	0.933	0.961	0.953	1.18	0.956	1.01	1.05	0.969	0.842	0.914	1	0.986	1.02	1.03	0.938	0.921	1.02	0.985	0.909
CCCN(CCC)C(=O)SCc1ccccc1	1.04	0.994	0.996	0.976	1.13	0.972	0.985	0.967	0.987	0.998	1.01	1.01	0.985	1.09	1.01	1.02	0.963	1.08	0.89	0.998

SMILES	growth AUC (Akkermansia muciniphila)	growth AUC (Bacteroides caccae)	growth AUC (Bacteroides clarus)	growth AUC (Bacteroides dorei)	growth AUC (Bacteroides stercoris)	growth AUC [1]	growth AUC (Bacteroides uniformis)	growth AUC [2]	growth AUC (Clostridium difficile)	growth AUC (Collinsella aerofaciens)	growth AUC (Coprococcus comes)	growth AUC (Escherichia coli ED1a)	growth AUC (Escherichia coli IAI1)	growth AUC (Eubacterium rectale)	growth AUC [3]	growth AUC (Lactobacillus gasseri)	growth AUC (Lactobacillus paracasei)	growth AUC (Odoribacter splanchnicus)	growth AUC [4]	growth AUC (Parabacteroides merdae)
CNC(=O)/C(=N\OC)c1ccccc1Oc1ccccc1	0.873	0.981	0.959	0.97	0.953	1.02	0.998	0.987	1.01	1.03	1.01	1.01	1	0.963	0.974	1.05	0.986	0.961	1.02	0.99
CCOC1Oc2ccc(OS(C)(=O)=O)cc2C1(C)C (stereo not given)	1.03	0.907	0.978	0.889	0.897	0.987	0.993	1.01	0.99	0.916	0.943	0.949	0.964	1.16	0.903	0.891	0.98	1.15	0.879	0.927
CCCCCCCCn1sccc1=O	1.04	0.924	0.442 (active)	0.912	0.995	0.689 (active)	0.731	0.571 (active)	0.848	0.776 (active)	0.958	0.944	0.938	0.868	0.83	0.757 (active)	1.01	0.597	0.129 (active)	0.00935 (active)
CC(C)[C@H](C(=O)O[C@H](C#N)c1cccc(Oc2ccccc2)c1)c1ccc(Cl)cc1	1.1	0.99	0.979	1.04	0.778	1.01	1.02	0.917	1	0.921	0.973	0.962	0.959	0.934	0.954	0.901	1.01	1.09	0.923	1.01
NC(=S)c1c(Cl)cccc1Cl	0.917	0.943	0.97	0.935	1.01	1.03	0.972	1.05	1.02	0.962	1.01	0.994	0.979	1.22	0.822	0.884	0.953	0.985	0.965	0.887
Oc1ccc(Cc2ccc(O)cc2)cc1	0.954	0.992	1.03	0.998	1.05	1.02	1.01	0.975	1.02	1.01	0.968	1.03	0.979	1.09	0.987	1.04	0.962	0.942	0.89	0.994
CNC(=O)N(C)c1nc2ccccc2s1	0.902	1.02	0.991	1	0.998	0.999	0.991	0.936	0.978	0.995	0.992	0.999	0.991	0.958	0.971	0.994	0.949	0.988	0.972	1.02
ClCC1C(CCl)C2(Cl)C(Cl)=C(Cl)C1(Cl)C2(Cl)Cl (stereo not given)	0.995	0.971	0.999	0.972	0.985	0.994	1.01	1.02	0.989	0.962	0.945	0.973	1	1.02	1.08	0.931	0.974	1.06	1.01	0.995
CC(C)OC(=O)Nc1cccc(Cl)c1	1.06	0.915	0.985	0.948	1.04	1.02	0.984	0.981	1.01	0.963	1.02	1.01	0.965	1.07	1.06	0.85	0.985	1.13	0.965	1.06
Cl.NC1=NCCN1Cc1ccc(Cl)nc1	1.03	1.03	1.02	0.975	1.14	1.04	1.01	1.02	1.06	1.03	1.13	1.04	1.03	0.945	1.06	1.02	1.06	0.507 (active)	1.02	1.05
CN(C)C(CSS(=O)(=O)c1ccccc1)CSS(=O)(=O)c1ccccc1	1.14	0.966	0.999	1.01	1.01	1.06	1.06	1.02	0.901	0.938	1.03	0.97	1.01	1.53	0.932	0.85	0.95	0.98	0.95	0.992
Oc1ccc(Cl)c(Cl)c1Cl	0.923	0.922	0.975	1.02	1.15	1	0.96	0.969	0.998	0.993	1.02	1.01	0.971	1.06	1.09	1.12	1.01	0.978	0.971	1.06
CCCCCCCC(=O)Oc1c(I)cc(C#N)cc1I	1.1	0.886	0.864	0.962	1.1	0.951	0.88	1.03	0.998	0.989	0.995	0.985	0.896	1.09	1.16	0.89	1.01	0.91	0.91	0.908
CCO/N=C(\CC)C1=C(O)CC(c2c(C)cc(C)cc2C)CC1=O (stereo not given)	1.1	0.821	1	0.999	0.97	0.986	0.962	1.05	0.969	0.943	1	0.992	0.978	1.07	1.05	0.875	0.969	1.07	0.995	0.909
CCc1cccc(CC)c1N(COC)C(=O)CCl	0.942	1	0.991	0.949	1.08	0.957	0.985	1	0.974	0.989	0.976	0.96	0.975	0.993	1.05	0.948	1.01	1.04	0.993	0.978
